Results: PubChem BioAssay (EPA / NIEHS)
Results filed as inconclusive are left out. Activity calls are given as the source filed them. The calls were made as follows, unless noted: active = hit-call score of the fitted dose curve at least 0.9, where 1 is the maximum; inactive = score below 0.9.

Tests used:
[1] = CCTE_Harrill_HTTr_Viability_DMEM_6hr: (Pilot) CCTE's 6-hour Cell Viability Assessment for the High-Throughput Transcriptomics (HTTr) Platform, in MCF-7 cells cultured in DMEM + 10% fetal bovine serum, Harrill Lab (AID 2283973)
Procedure, shortened: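 Propidium iodide uptake imaged by high-content analysis after six hours of chemical treatment in an eight-concentration series. Cells: MCF-7 grown in DMEM with 10% fetal bovine serum; DMSO as baseline.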

[2] = CCTE_Harrill_HTTr_Viability_DMEM_12hr: (Pilot) CCTE's 12-hour Cell Viability Assessment for the High-Throughput Transcriptomics (HTTr) Platform, in MCF-7 cells cultured in DMEM + 10% fetal bovine serum, Harrill Lab (AID 2283974)
Procedure, shortened: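 Propidium iodide dye exclusion imaged by high-content microscopy after 12 h chemical exposure (eight concentrations) of MCF-7 cells grown in DMEM plus 10% FBS; values fitted in both directions relative to DMSO.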

[3] = CCTE_Harrill_HTTr_Viability_DMEM_24hr: (Pilot) CCTE's 24-hour Cell Viability Assessment for the High-Throughput Transcriptomics (HTTr) Platform, in MCF-7 cells cultured in DMEM + 10% fetal bovine serum, Harrill Lab (AID 2283975)
Procedure, shortened: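 Pilot study: propidium iodide dye exclusion, imaged by high content microscopy, after 24 h compound exposure (eight concentrations) in MCF-7 cultured in DMEM + 10% fetal bovine serum; DMSO served as negative control and baseline.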

[4] = CCTE_Harrill_HTTr_Viability_PRF_DMEM_6hr: (Pilot) CCTE's 6-hour Cell Viability Assessment for the High-Throughput Transcriptomics (HTTr) Platform, in MCF-7 cells cultured phenol red-free DMEM + 10% charcoal-stripped fetal bovine serum, Harrill Lab (AID 2283976)
Procedure, shortened: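 Membrane integrity by high-content imaging of propidium iodide uptake, six hours after dosing with eight concentrations. Cells: MCF-7 grown in phenol red-free DMEM plus 10% charcoal-stripped serum; DMSO serves as baseline for bidirectional fits.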

[5] = CCTE_Harrill_HTTr_Viability_PRF_DMEM_12hr: (Pilot) CCTE's 12-hour Cell Viability Assessment for the High-Throughput Transcriptomics (HTTr) Platform, in MCF-7 cells cultured in phenol red-free DMEM + 10% charcoal-stripped fetal bovine serum, Harrill Lab (AID 2283977)
Procedure, shortened: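 Membrane integrity was scored via propidium iodide dye exclusion imaging, fitted in both directions relative to DMSO. Compounds ran as eight-point dilutions for 12 hours on MCF-7 grown in phenol red-free DMEM plus 10% charcoal-stripped serum.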

[6] = CCTE_Harrill_HTTr_Viability_PRF_DMEM_24hr: (Pilot) CCTE's 24-hour Cell Viability Assessment for the High-Throughput Transcriptomics (HTTr) Platform, in MCF-7 cells cultured in phenol red-free DMEM + 10% charcoal-stripped fetal bovine serum, Harrill Lab (AID 2283980)
Procedure, shortened: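 Propidium iodide exclusion imaged at 24 h after dosing scores viability; cells were MCF-7 grown in phenol red-free DMEM plus 10% charcoal-stripped serum, tested in eight concentrations, fitted in both directions against DMSO.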

[7] = CCTE_Harrill_HTTr_Apoptosis_DMEM_6hr: (Pilot) CCTE's 6-hour Apoptosis Assessment for the High-Throughput Transcriptomics (HTTr) Platform, in MCF-7 cells cultured in DMEM + 10% fetal bovine serum, Harrill Lab (AID 2283981)
Procedure, shortened: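 MCF-7 cells grown in DMEM + 10% FBS were exposed for 6 hours to an eight-point dilution series. CellEvent Caspase 3/7 Green signal was imaged; activity fitted bidirectionally against DMSO.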

THRA (gene 7067) [8] = target: THRA (gene 7067) (UniProt P10827); test: TOX21_TRA_COA_Agonist_Followup_ratio: Tox21 Thyroid Hormone Receptor alpha Agonism through Coactivator Recruitment Follow-Up Assay, Ratio (AID 2283948)
Procedure, shortened: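 Read-out is the 520/495 nm emission ratio (ex 340 nm), scaled between DMSO-only wells as 0% and T3 wells as 100%. It reflects fluorescein-SRC-2 peptide recruitment to GST-TRα LBD detected via terbium anti-GST antibody.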

THRB (gene 7068) [9] = target: THRB (gene 7068) (UniProt P10828); test: TOX21_TRB_COA_Agonist_Followup_ratio: Tox21 Thyroid Hormone Receptor beta Agonism through Coactivator Recruitment Follow-Up Assay, Ratio (AID 2283963)
Procedure, shortened: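 Agonism is measured as coactivator recruitment in a purified-protein TR-FRET format, using GST-TRβ LBD at 5.0 nM, fluorescein-SRC-2 peptide at 200 nM and Tb-labeled anti-GST antibody at 2 nM. Values are 520:495 nm ratios relative to DMSO (0%) and T3 (100%).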

[10] = target: Retinoic acid receptor RXR-alpha (Homo sapiens) (UniProt P19793); test: TOX21_TR_RXR_BLA_Agonist_Followup_ratio: Tox21 Thyroid Hormone Receptor beta Retinoid X Receptor alpha (RXRa) Agonism Beta-lactamase (BLA) Follow-Up Assay, Ratio (AID 2283968; active = hit-call score of the fitted dose curve at least 0.9, where 1 is the maximum)
Procedure, shortened: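 Read-out: blue/green (460:530 nm) FRET ratio from cleaved vs uncleaved CCF4 substrate, fitted for gain of signal relative to DMSO. Cells: HEK293T with RXRa-UAS-bla reporter; 16 h compound exposure, 11 concentrations, triplicate.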

[11] = TOX21_TR_RXR_BLA_Agonist_Followup_viability: Viability Assessment in the Tox21 Thyroid Hormone Receptor beta Retinoid X Receptor alpha (RXRa) Agonism Beta-lactamase (BLA) Follow-Up Assay (AID 2283970; active = hit-call score of the fitted dose curve at least 0.9, where 1 is the maximum)
Procedure, shortened: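 CellTiter-Glo ATP quantitation as viability read-out in RXRa-bla HEK293T cells (2,500/well, charcoal-stripped 2% FBS medium), 16h compound incubation at 37C. Loss of signal versus DMSO taken as cytotoxicity, analyzed by bidirectional curve fitting.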

[12] = TOX21_PR_LUC_Followup_Antagonist_viability: Viability Assessment in the Tox21 HEK293 Progesterone Receptor (PR) Antagonism Luciferase Follow-Up Assay (AID 2283940; active = hit-call score of the fitted dose curve at least 0.9, where 1 is the maximum)
Procedure, shortened: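 Read-out: CellTiter-Glo ATP luminescence, loss of signal taken as reduced viability. Cells: HEK293-PR-A-luc, 3,000/well, 5 h settling, then 16 h compound exposure at 37C, 0% CO2.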

[13] = TOX21_PR_LUC_Followup_Agonist_viability: Viability Assessment in the Tox21 HEK293 Progesterone Receptor (PR) Agonism Luciferase Follow-Up Assay (AID 2283941; active = hit-call score of the fitted dose curve at least 0.9, where 1 is the maximum;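 also: loss of signal means cytotoxicity so actives lower viability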)
Procedure, shortened: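 Cytotoxicity counter-screen: ATP content by CellTiter-Glo luminescence, loss of signal = reduced viability. HEK293-PR-A-luc, 3,000 cells/well, compound exposure 16 h, 37C.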

[14] = target: Thyroid hormone receptor alpha (Rattus norvegicus) + Thyroid hormone receptor beta (Rattus norvegicus) (UniProt P18113+P63059); test: TOX21_TR_LUC_GH3_Antagonist_Followup: Tox21 GH3 Thyroid Hormone Receptor Antagonism Luciferase Follow-Up Assay (AID 2283942; active = hit-call score of the fitted dose curve at least 0.9, where 1 is the maximum)
Procedure, shortened: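 Luminescence read-out (ONE-Glo, 30 min at room temperature) in GH3 reporter cells challenged with 1.0 nM T3 final. Compounds ran at 92 uM to 5nM over 15 concentrations for 24 h; DMSO served as negative control and baseline.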

THRA (gene 7067) [15] = target: THRA (gene 7067) (UniProt P10827); test: TOX21_TRA_COA_Antagonist_Followup_ratio: Tox21 Thyroid Hormone Receptor alpha Antagonism through Coactivator Recruitment Follow-Up Assay, Ratio (AID 2283953; active = hit-call score of the fitted dose curve at least 0.9, where 1 is the maximum)
Procedure, shortened: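 We measured antagonism of T3-type coactivator recruitment using a TR-FRET ratio (emission 520 and 495 nm) between a Tb-labelled anti-GST antibody on TRα LBD (2.5 nM) and SRC-2 peptide (200 nM). Activity was scaled between DMSO and T3 wells.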

THRB (gene 7068) [16] = target: THRB (gene 7068) (UniProt P10828); test: TOX21_TRB_BLA_Antagonist_Followup_ratio: Tox21 Thyroid Hormone Receptor beta Antagonism Beta-lactamase (BLA) Follow-Up Assay, Ratio (AID 2283958; active = hit-call score of the fitted dose curve at least 0.9, where 1 is the maximum)
Procedure, shortened: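 Read-out: blue/green (460:530 nm) ratio of cleaved to uncleaved CCF4-AM after 2 h at room temperature, fitted against DMSO baseline. HEK293T UAS-bla cells carrying GAL4-human TRβ LBD were exposed 18 h, 37C/5% CO2.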

[17] = TOX21_TRB_BLA_Antagonist_Followup_viability: Viability Assessment in the Tox21 Thyroid Hormone Receptor beta Antagonism Beta-lactamase (BLA) Follow-Up Assay (AID 2283961; active = hit-call score of the fitted dose curve at least 0.9, where 1 is the maximum)
Procedure, shortened: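 HEK293T cells stably expressing GAL4-DBD/human TRβ-LBD with UAS-bla reporter, 3,000 cells/well in phenol red-free DMEM, 2% charcoal-stripped FBS. Compounds at 11 concentrations in triplicate, 18 h at 37C/5% CO2; viability by CellTiter-Glo luminescence after 30 min at room temperature.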

THRB (gene 7068) [18] = target: THRB (gene 7068) (UniProt P10828); test: TOX21_TRB_COA_Antagonist_Followup_ratio: Tox21 Thyroid Hormone Receptor beta Antagonism through Coactivator Recruitment Follow-Up Assay, Ratio (AID 2283967; active = hit-call score of the fitted dose curve at least 0.9, where 1 is the maximum)
Procedure, shortened: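 GST-TRb LBD 5.0 nM + 0.10% BSA, compound added; fluorescein-SRC-2 peptide 200 nM, Tb-anti-GST Ab 2 nM. TR-FRET, ex 340 / em 520:495 ratio. Norm: DMSO 0%, T3 100%.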

[19] = target: Retinoic acid receptor RXR-alpha (Homo sapiens) (UniProt P19793); test: TOX21_TR_RXR_BLA_Antagonist_Followup_ratio: Tox21 Thyroid Hormone Receptor beta Retinoid X Receptor alpha (RXRa) Antagonism Beta-lactamase (BLA) Follow-Up Assay, Ratio (AID 2283972; active = hit-call score of the fitted dose curve at least 0.9, where 1 is the maximum)
Procedure, shortened: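 RXRa-UAS-bla HEK293T cells in phenol red-free DMEM with 2% charcoal-stripped FBS; compounds at 11 concentrations in triplicate, 16 h at 37C. LiveBLAzer FRET-B/CCF4-AM substrate 2 h at room temperature; read as 460:530 nm ratio versus DMSO.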

[20] = TOX21_TR_RXR_BLA_Antagonist_Followup_viability: Viability Assessment in the Tox21 Thyroid Hormone Receptor beta Retinoid X Receptor alpha (RXRa) Antagonism Beta-lactamase (BLA) Follow-Up Assay (AID 2283979; active = hit-call score of the fitted dose curve at least 0.9, where 1 is the maximum)
Procedure, shortened: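 RXRa-bla HEK293T cells (2,500/well, phenol red-free DMEM, 2% charcoal-stripped FBS) were attached 5 h, then exposed to compounds at 11 concentrations in triplicate for 16 h at 37C. Viability measured by CellTiter-Glo ATP luminescence, bidirectional fitting versus DMSO.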

Sequence of THRB (gene 7068) (P10828 whole entry, looked up, the tested form may be a part): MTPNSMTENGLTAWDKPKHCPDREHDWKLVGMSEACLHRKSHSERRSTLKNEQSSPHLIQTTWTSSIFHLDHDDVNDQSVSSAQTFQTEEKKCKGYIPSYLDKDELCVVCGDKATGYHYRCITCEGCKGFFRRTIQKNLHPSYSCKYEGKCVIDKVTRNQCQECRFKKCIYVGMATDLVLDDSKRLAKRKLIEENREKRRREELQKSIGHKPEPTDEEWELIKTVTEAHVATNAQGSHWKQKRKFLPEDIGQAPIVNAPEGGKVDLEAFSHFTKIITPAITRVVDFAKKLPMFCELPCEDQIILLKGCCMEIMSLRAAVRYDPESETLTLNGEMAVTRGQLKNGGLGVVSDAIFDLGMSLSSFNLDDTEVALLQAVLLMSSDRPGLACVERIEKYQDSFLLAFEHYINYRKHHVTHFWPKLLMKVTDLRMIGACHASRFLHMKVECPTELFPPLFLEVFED
Sequence of THRA (gene 7067) (P10827 whole entry, looked up, the tested form may be a part): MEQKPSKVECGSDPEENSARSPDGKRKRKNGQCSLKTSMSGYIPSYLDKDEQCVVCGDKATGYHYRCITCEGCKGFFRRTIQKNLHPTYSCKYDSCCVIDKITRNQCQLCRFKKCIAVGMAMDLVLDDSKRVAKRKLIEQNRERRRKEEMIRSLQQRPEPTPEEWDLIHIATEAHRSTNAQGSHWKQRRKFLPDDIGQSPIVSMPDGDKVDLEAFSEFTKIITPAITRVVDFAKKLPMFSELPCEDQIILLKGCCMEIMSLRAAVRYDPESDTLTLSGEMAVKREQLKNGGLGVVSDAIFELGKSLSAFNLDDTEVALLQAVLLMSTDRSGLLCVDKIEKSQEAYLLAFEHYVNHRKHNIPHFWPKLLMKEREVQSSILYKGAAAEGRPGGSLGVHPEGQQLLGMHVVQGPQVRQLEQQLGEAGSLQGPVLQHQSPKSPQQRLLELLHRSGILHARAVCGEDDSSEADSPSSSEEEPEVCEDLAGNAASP
Sequence of Retinoic acid receptor RXR-alpha (Homo sapiens) (P19793 whole entry, looked up): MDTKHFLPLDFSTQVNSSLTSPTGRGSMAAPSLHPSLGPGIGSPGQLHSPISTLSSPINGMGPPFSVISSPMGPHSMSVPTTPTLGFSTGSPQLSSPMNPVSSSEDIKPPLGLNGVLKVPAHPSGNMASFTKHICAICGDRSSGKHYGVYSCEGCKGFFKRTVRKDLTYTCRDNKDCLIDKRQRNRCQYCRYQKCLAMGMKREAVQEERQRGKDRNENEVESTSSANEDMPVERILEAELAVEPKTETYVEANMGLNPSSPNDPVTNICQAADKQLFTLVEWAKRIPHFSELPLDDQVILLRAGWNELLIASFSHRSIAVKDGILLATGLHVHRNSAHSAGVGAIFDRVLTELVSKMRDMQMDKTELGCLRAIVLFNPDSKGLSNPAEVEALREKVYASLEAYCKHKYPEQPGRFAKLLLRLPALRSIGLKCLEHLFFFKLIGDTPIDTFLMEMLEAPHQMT

CC[C@H](C)C(=O)O[C@H]1C[C@@H](C)C=C2C=C[C@H](C)[C@H](CC[C@@H]3C[C@@H](O)CC(=O)O3)[C@H]21
outcome [1]: inactive | outcome [2]: inactive | outcome [3]: inactive | outcome [4]: inactive | outcome [5]: inactive | outcome [6]: inactive | outcome [7]: inactive

CC(C)=CCC/C(C)=C\CO
outcome (THRA (gene 7067) [8]): inactive | outcome (THRB (gene 7068) [9]): inactive | outcome [10]: inactive | outcome [11]: inactive

CCC(C)(C)C(=O)O[C@H]1C[C@@H](C)C=C2C=C[C@H](C)[C@H](CC[C@@H]3C[C@@H](O)CC(=O)O3)[C@H]21
outcome [1]: inactive | outcome [2]: inactive | outcome [3]: inactive | outcome [4]: inactive | outcome [5]: inactive | outcome [6]: inactive | outcome [7]: inactive

CC(C)c1cccc(C(C)C)c1N1C(=O)c2ccc(O)cc2C1=O
outcome [12]: inactive | outcome [13]: inactive | outcome [14]: inactive | outcome (THRA (gene 7067) [15]): inactive | AC50 (THRB (gene 7068) [16]): 8.53 µM (active) | outcome [17]: inactive | outcome (THRB (gene 7068) [18]): inactive | outcome [19]: inactive | outcome [20]: inactive

O=P(OC(CCl)CCl)(OC(CCl)CCl)OC(CCl)CCl
outcome [12]: inactive | outcome [13]: inactive
